# Laboratory results as given in PubChem BioAssay (NCATS).
# Inconclusive results are not listed. A call without a number means that no potency is given here. Active and inactive are the calls of the source. Calls follow the shape of the dose curve; as a rule, active = well fitted cell-killing curve with a large enough effect; inconclusive = small, poorly fitted or top-dose-only effect, or effect the other way; inactive = flat fitted curve, though single readings scatter.
# Test system: JEG-3
# Assay: Primary qHTS to identify gynecologic anti-cancer compounds using libraries of approved drugs and bioactive compounds (AID 1345084); also: nearly all actives have a fitted effect of over 55% in size
# Details: Gynecologic cancer cell panel viability, ATPlite luminescence, 48 h; series mostly up to 57.5 µM
# Source text: National Center for Advancing Translational Sciences [NCATS] Assay Overview: Chemotherapeutic drug responses vary from cancer to cancer and from patient to patient. These variations could be caused by a number of factors including patient genomic background, tumor mutations, tumor heterogeneity, and aspects of drug treatment. Chemotherapeutic drug resistance is also a common issue and can lead to ineffective treatment and patient death. Here we have profiled the cell killing effects of thousands of compounds to characterize the responses in three gynecological cancers, identify cancer-selective compounds, and understand the diversity of responses to these compounds from pan-cancer suppressors to single cell line selective compounds. In this assay, we screened a 7,914 compound drug library that included approved drug and bioactive compounds in six ovarian, three cervical, and […] placental cancer cell lines using the ATPlite assay for cell viability. […] The cervical cancer cell lines included HeLa, Ca Ski, and C-33 A. The placental cancer cell lines included JEG-3. HEK 293T cells were used as the control cell line to determine the selectivity index. ATPlite is a luminescence based assay reliant on the conversion of a luciferase substrate to light in the presence of ATP. As a cytotoxic compound will suppress growth and decrease the number of cells, the concentration of ATP will decrease, and less light signal will be detected in the well.
# Assay Protocol Summary: 1,000 cells in 4 uL of media were dispensed into white, solid bottom 1536-well plates using a Multidrop Combi (Thermo Scientific). The Assay plates were incubated for 16 hours at 37 C with 5% CO2 in assay plates, followed by the addition of 23 nL of DMSO or drug dissolved in DMSO. Each compound was assayed in five concentrations (0.092, 0.46, 2.3, 11.5, and 57.5 uM), using the automated Wako 1536 Pin Tool workstation and incubated at 37 C with 5% CO2 48 hours. 4 uL of ATPlite, the ATP monitoring reagent, was then added to the each well of the assay plates using the Multidrop Combi reagent dispenser followed by incubation for 15 minutes at room temperature. The resulting luminescence was measured using the ViewLux plate reader.
row,Compound,Potency
1,Cc1ccc(S(=O)(=O)N[C@@H](CCCCN)C(=O)CCl)cc1,inactive
2,O=C(O)C(=O)c1cn(Cc2ccccc2)c2ccc(-c3ccc(OC(F)(F)F)cc3)cc12,inactive
3,CCC(COC(=O)c1cc(OC)c(OC)c(OC)c1)(c1ccccc1)N(C)C (stereo not given),inactive
4,CCCC1CCCCN1 (stereo not given),inactive
5,CCOC(=O)C1(c2ccccc2)CCN(CCC(C#N)(c2ccccc2)c2ccccc2)CC1,inactive
6,CC(=O)Nc1cc([As](=O)(O)O)ccc1O,inactive
7,C#CCOC(C(=O)OCCN(C)C)(c1ccccc1)c1ccccc1,inactive
8,C[C@]12CCC(=O)C(O)=C1CC[C@@H]1[C@@H]2CC[C@]2(C)C(=O)CC[C@@H]12,inactive
9,Clc1ccc(COC(Cn2ccnc2)c2ccc(Cl)cc2Cl)cc1 (stereo not given),inactive
10,Cc1ccc2c(c1)C1CN(C)CCC1N2 (stereo not given),inactive
11,CN(C)CCc1ccc(O)cc1,inactive
12,OCCOc1ccccc1,inactive
13,CCN(C(C)=O)c1cccc(-c2ccnc3c(C#N)cnn23)c1,inactive
14,N[C@@H](Cc1ccc(Oc2cc(I)c(O)c(I)c2)c(I)c1)C(=O)O,inactive
15,NP(N)(=O)NC(=O)c1ccc(F)cc1,inactive
16,CN(C)[C@@H]1C(=O)C(C(N)=O)=C(O)[C@@]2(O)C(=O)C3=C(O)c4c(O)cccc4[C@@](C)(O)[C@H]3C[C@@H]12,inactive
17,C=CCN1CC[C@]23c4c5ccc(O)c4O[C@H]2C(=O)CC[C@@]3(O)[C@H]1C5,inactive
18,CCCC(C)(COC(N)=O)COC(=O)NC(C)C (stereo not given),inactive
19,c1ccc2c(c1)OCC(C1=NCCN1)O2 (stereo not given),inactive
20,CC1OC(C)OC(C)O1 (stereo not given),inactive

row,Compound,Potency
1,O=c1[nH]c2ccccc2n1C1CCN(CCCC(c2ccc(F)cc2)c2ccc(F)cc2)CC1,inactive
2,CC(C)=CCOc1c2occc2cc2ccc(=O)oc12,inactive
3,O=C1CC[C@@]2(O)[C@H]3Cc4ccc(O)c5c4[C@@]2(CCN3CC2CC2)[C@H]1O5,inactive
4,CC(=O)[C@H]1CC[C@H]2[C@@H]3CC[C@H]4C[C@](C)(O)CC[C@]4(C)[C@H]3CC[C@]12C,inactive
5,CNC(=O)N1N=C(c2ccc(N)cc2)c2cc3c(cc2CC1C)OCO3 (stereo not given),inactive
6,O=c1[nH]c2ccccc2n1CCCN1CCC(n2c(=O)[nH]c3cc(Cl)ccc32)CC1,inactive
7,c1ccc2c(c1)Nc1ccccc1S2,inactive
8,NN=C(N)N,inactive
9,CCC(C(N)=O)N1CCCC1=O (stereo not given),inactive
10,CN1C(=S)CN=C(c2ccccc2)c2cc(Cl)ccc21,inactive
11,CC(O)(CS(=O)(=O)c1ccc(F)cc1)C(=O)Nc1ccc(C#N)c(C(F)(F)F)c1 (stereo not given),inactive
12,CC[N+](CC)(CC)CC,inactive
13,CC(C)NCC(O)c1ccccc1Cl (stereo not given),inactive
14,Oc1ccccc1-c1ccccc1,inactive
15,NCC(O)c1ccc(O)cc1 (stereo not given),inactive
16,CO[C@]12CC[C@@]3(C[C@@H]1[C@](C)(O)C(C)(C)C)[C@@H]1Cc4ccc(O)c5c4[C@@]3(CCN1CC1CC1)[C@H]2O5,inactive
17,CC[C@@H](CO)NC(=O)[C@@H]1C=C2c3cccc4c3c(cn4C)C[C@H]2N(C)C1,inactive
18,COc1ccccc1N1CCNCC1,inactive
19,COc1ccc2c(c1OC)CN1CCc3cc4c(cc3C1C2)OCO4 (stereo not given),inactive
20,C[C@]12C/C(=C/O)C(=O)C[C@@H]1CC[C@@H]1[C@@H]2CC[C@@]2(C)[C@H]1CC[C@]2(C)O,inactive
